In PubChem BioAssay (Tox21):
A number with no mark means an inactive call. Records with an inconclusive call do not appear. Entries that show only a call come without a potency. Activity calls are given as the source filed them. Unless noted, calls follow the shape of the dose curve; as a rule, active = well fitted curve in the direction sought with a large enough effect in the repeat runs; inconclusive = weak or mixed curves; inactive = no such curve, though single readings can be large; an effect the other way counts as inactive or inconclusive.

Experiments:
[1] = qHTS assay to identify small molecule agonists of the estrogen related receptor (ERR) signaling pathway from Tox21 library (AID 1224849; calls by dose curve; also: nearly all actives have a fitted effect of over 15% in size)
Summary of the method: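 ERR reporter cell line (NTP) seeded, rested 6 h at 37 C/5% CO2, then pinned with Tox21 compounds in DMSO. After 18 h at 37 C, ONE-Glo luciferase luminescence was read following 30 min at room temperature.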

[2] = qHTS RealTime-Glo MT Cell Viability Assay in HepG2 cells - 24 hour (AID 1224867); also: nearly all actives have a fitted effect of over 50% in size
Summary of the method: (§1)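 Compound treatment began 5 h after plating HepG2 cells (600/well) with NanoLuc luciferase and prosubstrate. Plates stayed at 37 C for 40 h; luminescence was captured at six time points, 0 h through 40 h.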

[3] = qHTS RealTime-Glo MT Cell Viability Assay in HEK293 cells - 32 hour (AID 1224868); also: top concentration of the series differs between compounds; nearly all actives have a fitted effect of over 50% in size
Summary of the method: (§2)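 Quantitative high-throughput screen of the Tox21 10K library in HEK293: cells and RealTime-Glo reagents plated together, compound added at 5 h, luminescence monitored through 40 h at 37 C.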

[4] = A CellTox Green Cytotoxicity Assay to monitor cytotoxicity in HEK293 cells - 0 hour (AID 1224869); also: nearly all actives have a fitted effect of over 50% in size
Summary of the method: (§3)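 HEK293 cells premixed with CellTox Green dye were seeded at 600 cells/well and left 5 h at 37 C/5% CO2 before pin transfer of 23 nL compound in DMSO. Fluorescence from dye bound to dead-cell DNA was read during 40 h treatment.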

[5] = qHTS RealTime-Glo MT Cell Viability Assay in HepG2 cells - 40 hour (AID 1224870); also: nearly all actives have a fitted effect of over 50% in size
Summary of the method: (§4)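 Real-time viability: cells seeded at 600 per well together with NanoLuc and cell-permeant prosubstrate, compounds added after 5 h incubation. Luminescence tracked at 0, 8, 16, 24, 32 and 40 h of exposure.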

[6] = A CellTox Green Cytotoxicity Assay to monitor cytotoxicity in HEK293 cells - 40 hour (AID 1224871); also: nearly all actives have a fitted effect of over 45% in size
Summary of the method: as §3

[7] = qHTS RealTime-Glo MT Cell Viability Assay in HEK293 cells - 16 hour (AID 1224872)
Summary of the method: as §2

[8] = qHTS RealTime-Glo MT Cell Viability Assay in HepG2 cells - 8 hour (AID 1224873); also: nearly all actives have a fitted effect of over 55% in size
Summary of the method: as §4

[9] = qHTS RealTime-Glo MT Cell Viability Assay in HEK293 cells - 40 hour (AID 1224874); details: RealTime-Glo luminescence; max response: active compounds read low; also: nearly all actives have a fitted effect of over 50% in size
Summary of the method: (§5)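 HEK293 cells mixed with RealTime-Glo reagents (NanoLuc plus cell-permeant prosubstrate) at 600 cells/well, preincubated 5 h at 37 C/5% CO2, then given 23 nL compound in DMSO. Nonlytic luminescence from viable cells was read at 0, 8, 16, 24, 32 and 40 h.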

[10] = A CellTox Green Cytotoxicity Assay to monitor cytotoxicity in HepG2 cells - 16 hour (AID 1224876); also: nearly all actives have a fitted effect of over 45% in size
Summary of the method: (§6)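 HepG2 cells were seeded together with the CellTox Green dye at 600 cells/well, left 5 h at 37 C/5% CO2, then given compounds in DMSO. Fluorescence from dye bound to dead-cell DNA was read repeatedly over 40 h of treatment at 37 C.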

[11] = qHTS RealTime-Glo MT Cell Viability Assay in HepG2 cells - 32 hour (AID 1224877); also: nearly all actives have a fitted effect of over 55% in size
Summary of the method: as §1

[12] = A CellTox Green Cytotoxicity Assay to monitor cytotoxicity in HepG2 cells - 24 hour (AID 1224878); also: nearly all actives have a fitted effect of over 45% in size; also: potency is read from the fitted curve at half-maximal effect
Summary of the method: as §6

[13] = A CellTox Green Cytotoxicity Assay to monitor cytotoxicity in HepG2 cells - 40 hour (AID 1224879); also: nearly all actives have a fitted effect of over 40% in size; also: potency is read from the fitted curve at half-maximal effect
Summary of the method: as §6

[14] = qHTS RealTime-Glo MT Cell Viability Assay in HEK293 cells - 0 hour (AID 1224880); also: top concentration of the series differs between compounds; nearly all actives have a fitted effect of over 45% in size
Summary of the method: as §5

[15] = A CellTox Green Cytotoxicity Assay to monitor cytotoxicity in HEK293 cells - 32 hour (AID 1224881); also: nearly all actives have a fitted effect of over 40% in size
Summary of the method: as §3

[16] = A CellTox Green Cytotoxicity Assay to monitor cytotoxicity in HepG2 cells - 0 hour (AID 1224882); also: nearly all actives have a fitted effect of over 35% in size
Summary of the method: as §6

[17] = A CellTox Green Cytotoxicity Assay to monitor cytotoxicity in HepG2 cells - 32 hour (AID 1224883); also: nearly all actives have a fitted effect of over 50% in size
Summary of the method: as §6

[18] = A CellTox Green Cytotoxicity Assay to monitor cytotoxicity in HEK293 cells - 8 hour (AID 1224884); also: nearly all actives have a fitted effect of over 35% in size
Summary of the method: as §3

[19] = qHTS RealTime-Glo MT Cell Viability Assay in HepG2 cells - 16 hour (AID 1224885); also: nearly all actives have a fitted effect of over 50% in size
Summary of the method: as §1

[20] = A CellTox Green Cytotoxicity Assay to monitor cytotoxicity in HEK293 cells - 24 hour (AID 1224875)
Summary of the method: as §3

Row | Structure (SMILES) | outcome [1] | outcome [2] | Potency [3] | Potency [4] | outcome [5] | Potency [6] | Potency [7] | outcome [8] | max response [9] [%] | Potency [10] | outcome [11] | Potency [12] | Potency [13] | outcome [14] | Potency [15] | Potency [16] | Potency [17] | Potency [18] | outcome [19] | Potency [20]
1 | NC(=O)C1(N2CCCCC2)CCN(CCCC(=O)c2ccc(F)cc2)CC1 | inactive | inactive | inactive | inactive | inactive | inactive | inactive | inactive | -22.3 | inactive | inactive | inactive | inactive | inactive | inactive | inactive | inactive | inactive | inactive | –
2 | CC(C)(CO)[C@@H](O)C(=O)NCCCO | inactive | inactive | inactive | inactive | inactive | inactive | inactive | inactive | 4 | inactive | inactive | inactive | inactive | inactive | inactive | inactive | inactive | – | inactive | inactive
3 | CNCc1ccccc1 | inactive | inactive | inactive | inactive | inactive | inactive | inactive | inactive | -3.32 | inactive | inactive | inactive | inactive | inactive | inactive | inactive | inactive | inactive | inactive | inactive
4 | CCC(C)(CCC(C)C)C(=O)[O-].CCC(C)(CCC(C)C)C(=O)[O-].[Zn+2] (stereo unspecified) | inactive | inactive | inactive | inactive | inactive | inactive | inactive | inactive | 0.868 | inactive | inactive | inactive | inactive | inactive | inactive | – | inactive | – | inactive | –
5 | CCNC(=O)NCCCOc1cccc(CN2CCCCC2)c1 | inactive | inactive | inactive | inactive | inactive | inactive | inactive | inactive | -3.36 | – | inactive | – | 26.8 µM (active) | inactive | inactive | – | – | inactive | inactive | –
6 | Cc1ccccc1C(=O)N1CC/C(=N\OS(=O)(=O)O)c2ccc(Cl)cc21 | inactive | inactive | inactive | inactive | inactive | inactive | inactive | inactive | -2.43 | – | inactive | 26.8 µM (active) | 23.9 µM (active) | inactive | inactive | – | – | inactive | inactive | inactive
7 | CCCOC(=O)CCCCC(=O)OCCC | inactive | inactive | inactive | inactive | inactive | inactive | inactive | inactive | -4.84 | inactive | inactive | inactive | inactive | inactive | inactive | inactive | inactive | – | inactive | inactive
